Assay outcomes from PubChem BioAssay.
This is a sample that favours compounds with a hit; in the whole collection about 0.52% have one here.
Sa growth inh – blocks Staphylococcus aureus growth; S. aureus RN4220 growth, OD600, 20 h, 42 °C; stronger effect = lower value; relative growth, % (test concentration not listed); actives 0.53% (n = 170,000); AID 720641;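 active = relative growth at most 50% at the other temperature and 20+ points below 30 °C, or under 10% at both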
Sa helicase inh – S. aureus DNA helicase inhibition | actives 0.05% (n = 120,000) | AID 485395 | inhibition, % (no concentration beside the values) | purified S. aureus helicase, fluorescence unwinding assay; in the data active = inhibition above about 25%, passing the limit was not always enough
Each line names hits and unclear results; the compound was inactive in the other large screens; ! = not confirmed by another sample.

Clc1ccc(COC(Cn2ccnc2)c2ccc(Cl)cc2Cl)c(Cl)c1 (configuration not stated)	Sa growth inh 0.0! (no result: Sa helicase inh)
C1=C(c2c[nH]c3ccccc23)CCN(Cc2ccccc2)C1	Sa growth inh -0.9
NCCc1nc2cc(C(F)(F)F)ccc2s1	none
CCN1CCN(C(=O)Cc2cccc3ccccc23)CC1	none
N#CCCn1cc(C(=O)O)c(-c2ccccc2)n1	none
CCOC(=O)c1c(C)n(Cc2ccccc2)c2ccc(O)cc12	none
O=C1NC(=O)C2(OC(=O)C(=O)/C2=C(/O)c2ccccc2)C(=O)N1	none
CCOP(=S)(OCC)N1CCOCC1	none
CCCCCCCCCCCCCCCC[n+]1ccccc1	Sa growth inh -0.8 (no result: Sa helicase inh)
CN1CCc2c(c(NCCO)nc3n[nH]c(N)c23)C1	none
C/C=C1/CN2CCC34C(=C(C(=O)OC)C1CC23)Nc1c(O)cccc14 (configuration not stated)	none
CN(C)[C@@H]1C(=O)C(C(N)=O)=C(O)[C@@]2(O)C(=O)C3=C(O)c4c(O)cccc4[C@@](C)(O)[C@H]3[C@H](O)[C@@H]12	Sa growth inh -0.6 (no result: Sa helicase inh)
C[CH2][Hg][S]c1ccccc1C(=O)O	Sa growth inh -0.5 (no result: Sa helicase inh)
CC(C(=O)NCC1CCCCC1)N1CC=C(c2ccccc2)CC1 (configuration not stated)	none
CN(C)C(=O)Oc1cccc(NC(=O)c2c(F)cccc2F)c1	none (no result: Sa helicase inh)
CSc1nnc(CCN)n1C	none
O=C1C=Cc2ccc3c4c(ccc1c24)C=CC3=O	Sa helicase inh 48
Oc1cc(Cl)ccc1Oc1ccc(Cl)cc1Cl	Sa growth inh -0.7 (no result: Sa helicase inh)
COc1ccc(C(CN(C)C)C2(O)CCCCC2)cc1 (configuration not stated)	Sa growth inh 0.0! (no result: Sa helicase inh)
CCCCN1CC2CC=C(Cl)CC2C1 (configuration not stated)	none
O=c1[nH]c(=S)[nH]c(O)c1-c1ccccc1	none (no result: Sa helicase inh)
CN(C)C(=O)Oc1ccc2c(-c3ccccc3)cc(=O)oc2c1	none (no result: Sa helicase inh)
CN(C)CCC(=O)c1ccccc1	none
O=S(=O)(c1ccc(Cl)cc1)N1CCCCC1c1cccnc1 (configuration not stated)	none
CN(C)[C@@H]1C(=O)C(C(N)=O)=C(O)[C@@]2(O)C(=O)C3=C(O)c4c(O)ccc(Cl)c4[C@@](C)(O)[C@H]3C[C@@H]12	Sa growth inh -0.1 (no result: Sa helicase inh)
CCCNCCc1ccccc1	none
C=CCOc1ccc(C=C(C#N)C#N)cc1	none
CCOC(=O)c1c(-c2ccccc2)n(Cc2ccccc2)c2ccc(O)c(CN(C)C)c12	Sa growth inh -0.9
Cc1nn(C)c(C)c1P(=S)(N(C)C)N(C)C	none
CC(=O)N1CCCCC1c1cccnc1.O=[N+]([O-])O.[Ag] (configuration not stated)	Sa growth inh 5.0
CN1CCC(N2CCCCC2)CC1	none
O=C(O)c1ccccc1C(=O)Nc1cccc2ccccc12	none (no result: Sa growth inh)
Clc1ccc(CON=C(Cn2ccnc2)c2ccc(Cl)cc2Cl)c(Cl)c1	Sa growth inh 0.0 (no result: Sa helicase inh)
CN1C2CCC1/C(=C\c1cccnc1)C(=O)/C2=C/c1cccnc1	none
N#CC(C#N)=NNc1ccc(-n2ccc(C(F)(F)F)n2)cc1	Sa growth inh -0.4
CC(=O)[O][Hg][c]1ccccc1	Sa growth inh -0.7 (no result: Sa helicase inh)
CC1CN(C)C(C)CC1n1[nH]c(=O)cc1N (configuration not stated)	none
CC(=O)Nc1ccc(C#N)c(C(F)(F)F)c1	none (no result: Sa helicase inh)
COc1ccc(CC2C(=O)NC(=S)NC2=O)cc1	none
CCCCn1c(=O)c(C(=O)Nc2nccs2)c(O)c2ccccc21	none
CN(C)C(=Nc1ccc(I)cc1)P(=O)(N(C)C)N(C)C	none
CN1CC=C(c2c[nH]c3ccccc23)CC1	none
